# Assay results from publication PMC4336329 (PLoS ONE, 2015).
# The campaign covered roughly 310,000 compounds. About 14,000 (4.5%) showed an effect of 50% or more. Effects have a minus sign here. What follows is part of a selection rich in strong results, with near analogues and random picks from the rest.
# Target: human ether-à-go-go-related gene (hERG) potassium channel (human, UniProt Q12809)
# Assay: primary screen, population patch clamp on CHO cells stably expressing hERG; higher = less effect of the substance
# 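Further: peak tail current of the secondary pulse compared with the same well before compound.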
# human ether-à-go-go-related gene (hERG) potassium channel, sequence (Q12809 whole entry, looked up): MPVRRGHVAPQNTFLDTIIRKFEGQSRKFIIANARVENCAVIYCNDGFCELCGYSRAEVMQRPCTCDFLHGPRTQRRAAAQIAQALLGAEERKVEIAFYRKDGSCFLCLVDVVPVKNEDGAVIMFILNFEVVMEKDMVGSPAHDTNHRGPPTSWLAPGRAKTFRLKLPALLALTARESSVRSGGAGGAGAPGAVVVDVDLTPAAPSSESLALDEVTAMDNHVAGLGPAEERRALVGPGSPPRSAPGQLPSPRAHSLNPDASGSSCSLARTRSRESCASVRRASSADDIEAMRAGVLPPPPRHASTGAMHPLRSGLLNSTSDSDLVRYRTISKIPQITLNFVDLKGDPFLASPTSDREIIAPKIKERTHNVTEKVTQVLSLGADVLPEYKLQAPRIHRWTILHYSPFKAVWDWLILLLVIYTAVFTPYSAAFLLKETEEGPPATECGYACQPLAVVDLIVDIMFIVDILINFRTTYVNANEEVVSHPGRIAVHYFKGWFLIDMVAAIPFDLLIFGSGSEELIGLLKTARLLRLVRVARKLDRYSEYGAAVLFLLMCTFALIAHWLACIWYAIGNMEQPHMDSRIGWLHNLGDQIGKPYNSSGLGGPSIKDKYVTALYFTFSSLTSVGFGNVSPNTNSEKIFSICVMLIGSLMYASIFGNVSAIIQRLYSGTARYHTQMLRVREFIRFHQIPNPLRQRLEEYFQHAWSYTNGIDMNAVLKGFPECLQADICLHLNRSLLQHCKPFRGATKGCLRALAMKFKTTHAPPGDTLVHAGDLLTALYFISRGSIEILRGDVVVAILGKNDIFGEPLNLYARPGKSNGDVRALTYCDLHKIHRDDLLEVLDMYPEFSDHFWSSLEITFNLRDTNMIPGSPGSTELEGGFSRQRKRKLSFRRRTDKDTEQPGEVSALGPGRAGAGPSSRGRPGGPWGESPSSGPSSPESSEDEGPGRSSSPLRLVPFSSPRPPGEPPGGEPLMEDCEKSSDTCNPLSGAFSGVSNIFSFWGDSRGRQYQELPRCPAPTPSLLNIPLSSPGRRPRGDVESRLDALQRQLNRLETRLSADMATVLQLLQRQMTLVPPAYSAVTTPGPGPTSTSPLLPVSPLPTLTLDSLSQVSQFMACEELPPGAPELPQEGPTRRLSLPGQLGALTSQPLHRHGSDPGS
row,Structure (SMILES),"hERG current change (%, negative = inhibition) at 10uM [%]"
1,CN(C)CCSc1nc(N)c2c3c(sc2n1)CN(C)CC3,9.66
2,O=C(c1cnc(-c2ccc(Cl)cc2)s1)c1ccc(Cl)cc1Cl,5.71
3,O=C(Sc1ccc(Cl)cc1)c1cccc(Cn2cc(C(F)(F)F)ccc2=O)c1,18.6
4,COc1ccc(OCC(O)CNCCNc2nccc(C(F)(F)F)n2)cc1 (stereo not shown),-23.3
5,COCC(C)NC(=O)c1ccc2c(c1)S(=O)(=O)c1ccccc1C2=O (stereo not shown),3.96
6,COc1cccc(NC(=O)CN2CCN(c3ccccc3F)CC2)c1,-9.18
7,Cc1nc(N2CCN(C(=O)COc3ccccc3)CC2)c2c(C)c(C)sc2n1.Cl,-69.3
8,Cc1cc[n+](-c2[nH]c(=O)sc2/C=N/N=C(\[O-])c2ccncc2)cc1,5.61
9,COc1ccccc1CC(=O)N1CCN(c2ccc([N+](=O)[O-])cc2)CC1,-52
10,CCCCC(NC(=O)c1cccc(Br)c1)C(=O)O (stereo not shown),9.42
11,CCCCOC(=O)n1c(SCC(=O)N(CC)CC)nc2ccccc21,-34.7
12,CCCc1cc(NCCCN2CCOCC2)n2c(nc3ccccc32)c1C#N,-75.7
13,COc1ccc(C)c2sc(NNC(=O)COc3ccccc3)nc12,6.35
14,CN(C)C(=S)Nc1cccc(C(F)(F)F)c1,5.67
15,COc1ccc(NC(=O)NNC(=O)C(C)Oc2ccc3ccccc3c2)cc1OC (stereo not shown),-16.2
16,COc1ccc(-c2nnc(SCc3ccc(C(=O)O)cc3)o2)cc1OC,13.7
17,COc1cc(/C=N/n2cnnc2)ccc1OS(=O)(=O)c1ccccc1[N+](=O)[O-],-51
18,COc1ccccc1CN1CCCC(C(=O)c2ccccc2OC)C1 (stereo not shown),-47.2
19,O=C(c1cccc(Cl)c1)N1CCN(c2ccc(N3CCOCC3)nn2)CC1,-34.8
20,COc1ccc(-c2oc3ncnc(NCCCN(C)C)c3c2-c2ccc(OC)cc2)cc1,-60.2
21,Cc1ccc(Cn2cc(C(=O)NN)c(=O)c3ccc(F)cc32)cc1,-51.6
22,Cc1ccc2c(CC(=O)OCc3nc(N)nc(Nc4ccccc4C)n3)coc2c1,5.79
23,CCOc1cc2[nH]c(=S)n(CCCN3CCOCC3)c(=O)c2cc1OCC,-18.5
24,CCn1cc(CN2CCC(n3nccc3NC(=O)Cc3ccccc3)CC2)cn1,7.27
25,CC(C)NS(=O)(=O)c1cc(F)ccc1CN1C(=O)c2cccnc2C1=O,10.5
26,COc1ccccc1-c1cc(C(=O)NC2CCN(C)CC2)c2ccc(Cl)c(C)c2n1,-42
27,Cc1ccc(-c2nc(NC(=O)CSc3nnc4scc(-c5ccccc5)n34)ns2)cc1,-1.19
28,CCc1ccc(CN(C)CC(=O)Nc2ccc3c(c2)CCC3)cc1,9.39
